Screening data from PubChem BioAssay.
This excerpt belongs to a sample that is enriched for hits.
Tg IFNy HTS – blocks Toxoplasma gondii growth in the presence of IFN-gamma; activity change, negative = inhibition, % (concentration not given with the values); Toxoplasma gondii growth in IFN-gamma-treated host cells; stronger effect = lower value; hit rate 3.8% among 69,000; in the data active = activity change below about -70%, passing the limit was not always enough;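 also: host cells are HeLa cells infected with Toxoplasma gondii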
* marks the source's active call; other numbers are inactive results; i = inactive; ! = not confirmed by another sample.

SMILES | Tg IFNy HTS
CN1CCC(Cc2noc(C3CCCCO3)n2)CC1 (centres undefined) | -7.1
Cc1ccc2oc(-c3nccn3CCCN3CCCC3=O)c(C)c2c1 | -3.2
COc1cccc(CN(C)Cc2cc3ccc(F)cc3[nH]c2=O)c1 | 10.3
O=C(NCCc1csc(-c2cccc(F)c2)n1)C1CCCC1 | 5.7
c1ccc(C2CN(c3ncnc4c3CCNC4)CCO2)cc1 (centres undefined) | 47.1
Cc1cc(OCC(=O)n2cnnc2N)cc(C)c1Cl | 14.4
CCN1CCN(Cc2ccc(NC(=O)CN3C(=O)CCc4cc(Br)ccc43)cc2)CC1 | -92.3*
CCC[C@@H]1C[C@@H](C(=O)N[C@@H]([C@H]2O[C@H](SC)[C@H](OP(=O)(O)O)[C@@H](O)[C@H]2O)[C@H](C)Cl)N(C)C1 | 1.0
CC(C)(C)n1nc(-c2ccc(Cl)cc2)c2c(N)ncnc21 | -90.4*
CCn1c(-c2cc(NC(=O)c3cncc(Br)c3)n[nH]2)cc2ccccc21 | -103.3*
C[C@H](CO)N1C[C@H](C)[C@H](CN(C)C(=O)CCCN(C)C)OCCCC[C@H](C)Oc2ccc(NC(=O)Nc3ccc4c(c3)OCO4)cc2C1=O | 312.9
C[C@H](c1ccc(F)cc1)n1c(CCn2cccn2)n[nH]c1=O | 3.5
COc1ccc(C)cc1NC(=O)C(=O)NCCc1csc(-c2cccc(F)c2)n1 | 26.7
CSc1cccc(CN(C)Cc2ccc(O)c(O)c2)c1 | -1.3
CCNC(=O)c1noc(-c2cc(C(C)C)c(O)cc2O)c1-c1ccc(CN2CCOCC2)cc1 | -88.4*
CC[C@H](NC(=O)c1c(C)c(-c2ccccc2)nc2ccccc12)c1ccccc1 | -12.1
Cc1ccc2[nH]c3c(c2c1)CN(C)CC3 | 12.1
CN1CCN(CCC=C2c3ccccc3Sc3ccc(S(=O)(=O)N(C)C)cc32)CC1 | 78.4
Cc1noc(C)c1CN1CCC(N2CCOCC2)CC1C(=O)O (centres undefined) | 38.4
NCCc1nc(NCC(c2ccccn2)N2CCOCC2)c2ccccc2n1 (centres undefined) | 10.2
C[C@H]1CN([C@@H](C)CO)C(=O)Cc2cc(N(C)C)ccc2O[C@H]1CN(C)C(=O)NC1CCCCC1 | 1.6
CCS(=O)(=O)N1CCC2(CC1)OC(=O)C(C)=C2C(=O)NCCc1ccc(C)cc1 | 40.9
O=C(Nc1ccccc1)OCC(CN1CCCCC1)OC(=O)Nc1ccccc1 (centres undefined) | -4.3
CCCc1ccc(CN2CCn3nc(C(=O)N4CCN(C)CC4)cc3C2)o1 | -8.7
C=CCc1c(C)nc(N2CCSCC2)[nH]c1=O | -2.8
SMILES | Tg IFNy HTS
C[C@@H]1CCCCO[C@@H](CN(C)S(=O)(=O)c2ccc(Cl)cc2)[C@@H](C)CN([C@H](C)CO)C(=O)c2cc(NC(=O)Nc3ccc(C(F)(F)F)cc3)ccc2O1 | 43.8
COC(=O)c1[nH]ncc1CN1CCCC1c1nc(-c2ccccc2)no1 (centres undefined) | -16.0
COc1ccccc1-c1ccc2c(c1)[C@H]1[C@H](CCN1C(=O)C1CCC1)[C@H](CO)N2 | -71.4*
COc1ccc(Cl)cc1NC(=O)Nc1cc(C)nc2ccccc12 | -86.5*
Cc1ccc(SCCC(=O)c2ccc(Cl)cc2)cc1 | -10.2
CCC(C)Nc1ncnc2cc(OC)c(OC)cc12 (centres undefined) | -0.7
CCn1c(C2CCCN(C(=O)c3sc(OC)nc3C)C2)nn(C)c1=O (centres undefined) | 29.1
CCOc1cccc(C2c3[nH]c4ccccc4c3CCN2C(=O)c2ccc(C)cc2)c1 (centres undefined) | -121.8*
COc1ccc(N2CCN(C(=O)c3nc(-c4cccc(F)c4)n4c3CCCCC4)CC2)cc1 | 43.3
CCc1nc(OCC(=O)Nc2ccc(OC)cc2OC)c2ccccc2n1 | 12.2
COc1cccc(S(=O)(=O)N2CCCCN3[C@H](CO)[C@H](c4ccc(C#CCC(C)C)cc4)[C@H]3C2)c1 | -81.3*
COC(=O)C1CCN(C(=O)c2cc3cccnc3n(Cc3ccccc3)c2=O)CC1 | 5.0
O=C(Cc1cccs1)N1CCc2c([nH]c3ccccc23)C1c1ccc(F)cc1 (centres undefined) | -17.1
Cc1nc(-c2cccc(F)c2)sc1CCNC(=O)c1ccc(C(C)(C)C)cc1 | -43.5
CNC(=O)c1ccc(CNC(=O)Cc2c(C)[nH]c3c(C)ccc(C)c23)o1 | 4.9
Cc1n[nH]c(C)c1CCCNC(=O)C(C)(C)NC(=O)c1cccs1 | -0.9
O=C(c1ccccc1F)N1CCc2c([nH]c3ccccc23)C1c1ccc(F)cc1 (centres undefined) | 280.8
N#CCSc1nnc(SCC#N)s1 | 32.0
CCCC(=O)N1CCC(c2[nH]ncc2-c2ccnc(CCC)n2)CC1 | -29.4
Cc1oc(-c2ccccc2)nc1Cc1noc(-c2cccnc2)n1 | -86.8*
Cc1ccccc1-c1nc(CN(C)S(=O)(=O)c2ccccc2)c(C)o1 | -0.5
C[C@H]1[C@H](C)CC[C@]2(C(=O)O)CC[C@]3(C)C(=CC[C@@H]4[C@@]5(C)C[C@@H](O)[C@H](O)[C@@](C)(CO)[C@@H]5CC[C@]43C)[C@H]12 | -74.2*!
CCc1ccccc1NC(=O)N1CCc2nc(-c3ccc(OC)c(OC)c3)sc2C1 | 45.6
Cc1cnn(Cc2nc(-c3ccc(NC(=O)c4ccccc4)cc3)oc2C)c1 | -38.4
CC(C)C1COC2(CCCN(Cc3csnn3)C2)C1 (centres undefined) | 1.5
SMILES | Tg IFNy HTS
Cn1c(SCc2ccccc2)nnc1-c1ccc(C(C)(C)C)cc1 | 1.0
CNC(=O)c1ccc(CNC(=O)c2[nH]c3ccc(C)cc3c2C)o1 | -107.7*
CSc1sc(C(=O)N2CCc3ccccc32)cc1S(=O)(=O)C(C)C | 33.4
OC[C@H]1O[C@@H](n2cnc3c(Nc4ccccc4)ncnc32)[C@H](O)[C@@H]1O | -82.5*
CO[C@@H]1CC[C@@H]2CCOc3ccc(C#N)cc3C(=O)N(C)[C@@H](C)C(=O)N(C)C[C@H]1O2 | 12.2
c1ccc(CNc2nc(N3CCOCC3)nc(N3CCOCC3)n2)cc1 | -82.5*
O=C(NCCc1csc(-c2ccccc2)n1)c1ccccc1C(F)(F)F | i
COc1ccccc1Nc1nnns1 | 12.2
C/C=C/c1ccc(C2[C@H]3CNC[C@@H]2N3C(=O)NCCC)cc1 (some centres undefined) | 8.1
CNc1cc(-c2cccc(C(F)(F)F)n2)c2cc[nH]c2n1 | 25.0
NC(=O)c1[nH]c(C2CCCN(C(=O)COc3ccccc3)C2)nc1-c1ccccc1 (centres undefined) | -22.7
COc1ccc(S(=O)(=O)Nc2ccc3c(c2)C(=O)N([C@@H](C)CO)C[C@@H](C)[C@@H](CN(C)S(=O)(=O)c2ccc(Cl)cc2)OCCCC[C@H](C)O3)cc1 | -128.0*
COc1ccccc1-c1cccc(-c2nc(C(=O)NCc3ccncc3)cc3c2[C@H](CCO)N([S@@](=O)C(C)(C)C)C3)c1 | -1.9
CCN1C(=O)CCc2cc(NC(=O)c3ccc(Br)o3)ccc21 | 37.3
CC(=O)N1C(=O)C2(N=C(N)NC(Nc3cccc(C(F)(F)F)c3)=N2)c2ccccc21 (centres undefined) | 11.6
COCC(=O)N1C[C@@H](C)[C@H](OC)CN(C)C(=O)c2ccc(NC(=O)c3ccc(-c4ccccc4)cc3)cc2OC[C@H]1C | -102.9*
CCOc1nc(-c2ccccc2)c2cc(C)ccc2n1 | i
CSc1ccc(C2c3[nH]c4ccccc4c3CCN2C(=O)CCc2cccs2)cc1 (centres undefined) | -84.8*
Cc1nc(OCC(=O)Nc2cccc(F)c2)c2ccccc2n1 | -19.0
FC(F)(F)Oc1ccc(OCc2n[nH]c(=S)o2)cc1 | -35.2
c1cnc(-c2cc(NC3CCNCC3)nc3[nH]ccc23)cn1 | -18.9
Cc1ccc(C2c3[nH]c4ccccc4c3CCN2C(=O)c2ccc(Br)cc2)cc1 (centres undefined) | 246.4
CCOC(=O)c1cc(C)n(-c2c(Cl)cc(Cl)cc2Cl)n1 | 29.9
CN1CCCC(CN2c3ccccc3Sc3ccccc32)C1 (centres undefined) | 16.3
CCn1cc(C(CNC(=O)Nc2cccc(SC)c2)c2cccnc2)c2ccccc21 (centres undefined) | -110.7*
COc1ccccc1NC(=O)N1CCCCN2[C@@H](CO)[C@H](c3ccc(-c4cccc(C#N)c4)cc3)[C@@H]2C1 | -15.5
